29 compounds from PubChem BioAssay (Tox21) can be followed below.

“And” between values parts separate entries of the source, which are not always exact repeats. Equal entries are not always repeated. Inconclusive results are not listed. The source made the active and inactive calls. Unless noted, calls come from the whole dose curve; as a rule, active = well fitted curve in the direction sought with a large enough effect in the repeat runs; inconclusive = weak or mixed curves; inactive = no such curve, though single readings can be large; an effect the other way counts as inactive or inconclusive.

Experiment [1] is described as follows: qHTS assay for small molecules that induce genotoxicity in human embryonic kidney cells expressing luciferase-tagged ATAD5 (AID 651632). Note: nearly all actives have a fitted effect of over 15% in size. Note: potency is the fitted concentration of half-maximal effect. In short, it runs like this:
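HEK293T cells carrying a luciferase reporter tagged to ATAD5 were exposed to compound or DMSO vehicle for 16 hr at 37C, 5% CO2. Amplite was added, and after 30 min at room temperature luciferase activity was read as a marker of ATAD5 induction.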
(Quantitative high-throughput screening tests each substance at several concentrations.)

Experiment [2] is described as follows: qHTS assay for small molecules that induce genotoxicity in human embryonic kidney cells expressing luciferase-tagged ATAD5 - cell viability (AID 651634; calls by dose curve; note: nearly all actives have a fitted effect of over 25% in size; note: potency is the fitted concentration of half-maximal effect). In short, it runs like this: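 HEK293T cells expressing luciferase-tagged ATAD5 were exposed to compound or DMSO for 15.5 hr at 37C, 5% CO2. Viability was then read as live-cell protease activity by CellTiter-Fluor fluorescence after 30 min at 37C.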

Experiment [3] is described as follows: qHTS assay for small molecule disruptors of the mitochondrial membrane potential (AID 720635). Note: potency is the fitted concentration of half-maximal effect. In short, it runs like this:
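HepG2 cells exposed to compound 1 hr at 37C, then Mito-MPS dye 30 min. Ratio read of aggregate (540/590 nm) versus monomer (490/535 nm) fluorescence.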

Experiment [4] can be described thus: qHTS assay to test for compound auto fluorescence at 590 nm (red) in HepG2 cells (AID 720674). In short, it runs like this:
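Seeding: 2,000 HepG2 cells/well, MEM/10% FBS, overnight 37 C. Dosing: compound vs DMSO. Incubation: 1 hr, 37 C, 5% CO2. Read: fluorescence 540 ex/590 em, Rose Bengal sodium as red reference.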

Experiment [5] is described as follows: qHTS assay to test for compound auto fluorescence at 535 nm (green) in HepG2 cells (AID 720675). Note: potency is the fitted concentration of half-maximal effect.
The nature of experiment [6]: qHTS assay to test for compound auto fluorescence at 460 nm (blue) in HEK293 cells (AID 720678). In short, it runs like this: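 Blue read-out at excitation 405 nm and emission 460 nm follows overnight compound exposure of HEK293 cells at 37C in 5% CO2. Activity is given as auto fluorescence equivalency to triamterene.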
Experiment [7] in a line: qHTS assay to test for compound auto fluorescence at 590 nm (red) in HEK293 cells (AID 720679). The method in brief: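 Red channel, Ex/Em 540/590nm; signal expressed as equivalency to Rose Bengal sodium. HEK293, 2,000 cells/well, 10% dialyzed FBS; 23 nL compound pinned after 4-5 hr attachment; overnight 37C/5% CO2 before reading.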
Experiment [8] can be described thus: qHTS assay for small molecule agonists of the p53 signaling pathway - cell viability (AID 651633; calls by dose curve; note: nearly all actives have a fitted effect of over 30% in size; note: potency is the fitted concentration of half-maximal effect). The method in brief:
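p53RE-bla cells were treated with compound for 16 hours at 37 C. Cytotoxicity was then measured as CellTiter-Glo luminescence after 30 min at room temperature.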

A short description of experiment [9]: qHTS assay for small molecule disruptors of the mitochondrial membrane potential - cell viability (AID 720634; calls by dose curve;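 note: human HepG2 liver cancer cells; series mostly up to about 83 µM; nearly all actives have a fitted effect of over 20% in size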). The method in brief:
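HepG2 cells seeded overnight at 37 C, then exposed to compound or DMSO for 1 hr at 37 C, 5% CO2. m-MPI dye added, then CellTiter-Glo for 30 min at room temperature; viability read as ATP luminescence.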

In the case of `CCC(NC(C)C)C(O)c1ccc(O)c(O)c1` (configuration not stated), the Potency result in [1], in experiment [2], in experiment [3], in experiment [5] and in experiment [6] was “inactive” in each case. Also, the compound was classed as inactive in [4] and in experiment [7].

As to `CC(C)c1ccc2sc3ccccc3c(=O)c2c1`, the Potency entry in experiment [8], in [2] and in experiment [5] was “inactive” throughout. Moreover, in experiment [3], the Potency was 48.6 µM (active). Moreover, the call in experiment [4] and in experiment [7] was inactive.

Take `C[N+](C)(C)CCOP(=O)(O)OP(=O)([O-])OC[C@H]1O[C@@H](n2ccc(N)nc2=O)[C@H](O)[C@@H]1O`: the Potency entry in experiment [8], in experiment [2], in [9], in experiment [3], in experiment [5] and in experiment [6] was “inactive” in each case. The outcome in experiment [4] and in experiment [7] was inactive.

On to `CO[C@H]1C[C@@H]2CC[C@@H](C)[C@@](O)(O2)C(=O)C(=O)N2CCCC[C@H]2C(=O)O[C@H]([C@H](C)C[C@@H]2CC[C@@H](O)[C@H](OC)C2)CC(=O)[C@H](C)C=C(C)[C@@H](O)[C@@H](OC)C(=O)[C@H](C)C[C@H](C)/C=C/C=CC=C1C`, for which the Potency is 21.1 µM (active) and 23.7 µM (active) in [8]; 29.8 µM (active) and 26.6 µM (active) in experiment [2]; 17.6 µM (active) and 19.7 µM (active) in experiment [3]. The Potency result in [9], in experiment [5] and in experiment [6] was “inactive” each time. Also, the compound was called inactive in experiment [4] and in experiment [7].

With `CCCCCCCCCCCCCCCCC(C(=O)O)C(O)(CC(=O)O)C(=O)O` (configuration not stated), the Potency in [8] was 29.8 µM (active). The Potency entry in experiment [2], in [9] and in experiment [6] was “inactive” in each case. Also, the result in [4] and in [7] was inactive.

For the compound `CON=C1C[C@]2(C[C@@H]3C[C@@H](C/C=C(\C)C[C@@H](C)/C=C/C=C4\CO[C@@H]5[C@H](O)C(C)=C[C@@H](C(=O)O3)[C@]45O)O2)O[C@H](/C(C)=C/C(C)C)[C@H]1C`, the Potency entry in [1], in [5] and in [6] was “inactive” throughout. Besides, the Potency was 11.9 µM (active) and 8.41 µM (active) in experiment [2]; 13.3 µM (active) in [3]. The outcome in [4] and in [7] was inactive.

As to `COc1ccc2ccccc2c1`, the Potency result in experiment [5] and in experiment [6] was “inactive” throughout. Also, the compound was called inactive in [7].

With `O=C1CCCCCCCCCCCCCC1`, the Potency result in [1], in experiment [2], in experiment [9], in [5] and in [6] was “inactive” throughout. Besides, the Potency in experiment [3] was 48.6 µM (active). Besides, the call in experiment [4] and in experiment [7] was inactive.

As for `CC(=O)N(C)C`, the outcome in experiment [4] and in [7] was inactive.

In the case of `CCN1\C(=C/C=C/C=C/c2sc3ccccc3[n+]2CC)Sc2ccccc21`, the Potency entry in experiment [1], in [9] and in experiment [5] was “inactive” each time. For the same compound, the Potency in [2] was 23.7 µM (active) and 26.6 µM (active); in [3] it was 33.5 nM (active) and 266 nM (active). Also, the outcome in experiment [4] and in experiment [7] was inactive.

Take `C=CC(N)CCC(=O)O` (configuration not stated): the Potency entry in [1], in experiment [2], in [9], in [5] and in [6] was “inactive” in each case. Moreover, the compound was classed as inactive in experiment [4] and in experiment [7].

Regarding `CCSCC`, the Potency result in experiment [1], in [2], in experiment [9], in experiment [5] and in experiment [6] was “inactive” each time. Also, the outcome in experiment [4] and in experiment [7] was inactive.

As to `CC(=O)N[C@@H](C=O)[C@H](O)[C@H](O)[C@@H](O)CO`, the Potency entry in experiment [1], in experiment [2], in experiment [9], in experiment [5] and in experiment [6] was “inactive” throughout. Besides, the outcome in [4] and in experiment [7] was inactive.

On to `N[C@@H](Cc1ccc(O)c(O)c1)C(=O)O`, for which the Potency result in [1], in [2], in experiment [9] and in [5] was “inactive” throughout. Also, the call in [4] and in experiment [7] was inactive.

For `CC(=O)[C@]1(O)Cc2c(O)c3c(c(O)c2[C@@H](O[C@H]2C[C@H](N)[C@H](O)[C@H](C)O2)C1)C(=O)c1ccccc1C3=O`, the Potency is 0.841 µM (active) in [1], 15 µM (active) in experiment [2], 5.55 µM (active) in [3] and 12.6 µM (active) in experiment [5]. The result in [4] and in experiment [7] was inactive. In addition, the Potency result in [6] was “inactive”.

Take `CN[C@H]1CC[C@@H](c2ccc(Cl)c(Cl)c2)c2ccc(S(N)(=O)=O)cc21`: the Potency result in experiment [1], in experiment [9], in experiment [5] and in [6] was “inactive” in each case. In addition, in experiment [3], the Potency was 8.63 µM (active). Besides, the compound was classed as inactive in experiment [4] and in experiment [7].

As to `Oc1ccc(Cl)cc1C1CCCC1`, the Potency result in experiment [1], in [2], in experiment [5] and in [6] was “inactive” in each case. The Potency in experiment [3] was 3.86 µM (active). The compound was called inactive in [4] and in [7].

For `CC1=C(/C=C/C(C)=C/C=C/C(C)=C\C(=O)O)C(C)(C)CCC1`, the Potency entry in experiment [1], in experiment [9], in experiment [5] and in [6] was “inactive” in each case. In addition, the Potency in [3] is 61.3 µM (active). Further, the compound was called inactive in experiment [4] and in [7].

Consider `Nc1ccc(N)c([N+](=O)[O-])c1`, for which, in experiment [3], the Potency was 1.09 µM (active). For the same compound, the result in experiment [4] and in experiment [7] was inactive. Also, in experiment [6], the Potency entry is “inactive”.

In the case of `C(=C\c1ccncc1)/c1ccccc1`, the Potency in experiment [1] was 23.7 µM (active); in [3] it was 3.76 µM (active) and 10.6 µM (active). Also, the Potency entry in experiment [2], in experiment [9], in experiment [5] and in [6] was “inactive” in each case. Besides, the call in experiment [4] and in experiment [7] was inactive.

As to `COc1cccc(-c2ccc(/C=C\CN3CCCCCC3)cc2Cl)c1`, the Potency entry in experiment [1], in [2], in experiment [9], in experiment [5] and in experiment [6] was “inactive” throughout. Further, the result in experiment [4] and in experiment [7] was inactive.

`CCCCC/C=C\C=C\C(=O)OCC`: the Potency in experiment [8] is 56.8 µM (active); in [3], 71.5 µM (active). For the same compound, the Potency entry in experiment [2], in experiment [9] and in experiment [5] was “inactive” each time. For the same compound, in experiment [7], the outcome was inactive.

`CN1CCN(c2ccccc2/C=C2\SCCN(c3ccc(Cl)c(Cl)c3)C2=O)CC1`: the Potency entry in experiment [1], in experiment [2], in experiment [5] and in experiment [6] was “inactive” throughout. Moreover, in experiment [7], the call was inactive.

As for `CCCCCCCC1CCC(=O)O1` (configuration not stated), the result in experiment [4] and in experiment [7] was inactive. Also, the Potency result in experiment [5] and in experiment [6] was “inactive” in each case.

`C=CCc1cc(S(=O)(=O)c2ccc(O)c(CC=C)c2)ccc1O`: the Potency entry in experiment [1], in experiment [2] and in experiment [5] was “inactive” in each case. In experiment [3], the Potency is 27.3 µM (active). The compound was called inactive in experiment [4] and in experiment [7].

Consider `Clc1nc(C(Cl)(Cl)Cl)c(Cl)c(Cl)c1Cl`, for which the values for the Potency in experiment [8] and in experiment [2] were 61.1 µM (active) and 48.6 µM (active), respectively. Further, the Potency entry in [9], in experiment [5] and in experiment [6] was “inactive” throughout. For the same compound, the compound was classed as inactive in [4] and in [7].

With `O=C(CCN1CCC(c2ccccc2)C1)c1ccc2c(c1)OCCO2` (configuration not stated), the Potency result in experiment [1], in [2], in experiment [9], in experiment [3], in [5] and in experiment [6] was “inactive” in each case. Further, the result in experiment [4] and in experiment [7] was inactive.

As to `CC(Cc1ccc(O)c(O)c1)C(C)Cc1ccc(O)c(O)c1` (configuration not stated), the Potency result in experiment [1], in [2], in experiment [9], in experiment [5] and in experiment [6] was “inactive” throughout. Further, the Potency in experiment [3] is 13.7 µM (active). For the same compound, the result in experiment [4] and in experiment [7] was inactive.

Regarding `CC(O)(c1ccc(Cl)cc1)c1ccc(Cl)cc1`, the Potency entry in experiment [1], in [2], in experiment [5] and in experiment [6] was “inactive” throughout. Besides, the Potency in [3] was 27.3 µM (active). Also, the result in [4] and in experiment [7] was inactive.
